Data on 38 compounds can be found in PubChem BioAssay (NCI).

The panel holds about 83,000 compounds, 20% with a hit somewhere; the sample as a whole holds those more often.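 Testing used 96-well plates and a 48-hour single-concentration exposure. Example: -40 means 40% of the starting cells died.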 Activity calls are given as the source filed them. Rule for the calls: active = growth percent below 10; inactive = the rest.

The subject of the first test is A498 renal. Description: NCI-60 one-dose screen, 48 h (100 = growth as untreated, 0 = no growth, -100 = all killed). Conditions: 10 µM unless noted.
Consider `N#Cc1c(-c2ccccc2Cl)cc(-c2c[nH]c3ccccc23)[nH]c1=O`, for which the growth was 116% (inactive).
On the same count and under the same terms, to `CN1CCN(/C(=N\c2sc(-c3ccccc3)nc2-c2ccccc2)c2ccccc2)CC1` belongs 122% (inactive); to `COc1ccc(-c2cc(C(=O)NCc3ccccc3)nn2-c2ccc(S(C)(=O)=O)cc2)cc1OC`, 99.9% (inactive).
Still for that read-out and setting: the same measure for `O=C(COc1ccc(NC(=O)Nc2ccc(Cl)c(Cl)c2)cc1)N=Nc1c(O)[nH]c2ccc(Cl)cc12`: -32.4% (active); for `C=C1CC[C@@H]2[C@]3(C)COC(c4cn(-c5ccccc5)nc4-c4ccccc4)O[C@@H]3CC[C@@]2(C)[C@@H]1C/C=C1/C(=O)OC[C@H]1O` (stereo partly specified): -13.9% (active).
Still for that read-out and setting: the same measure for `CC(=O)Nc1cccc(-c2nc3cc(-c4ccc(O)cc4)ccc3n2C)c1`: 86.8% (inactive); for `O=C(/C=C/c1ccc(-c2ccccc2)cc1)c1nc2ccccc2n1Cc1ccc(F)cc1`: 110% (inactive).
Take `Cc1cc2nc3c4ccccc4n(CCNCCN(C)C)c3nc2cc1C`: the growth was 75.4% (inactive).
On the same count and under the same terms, to `c1ccc(-c2csc(Nc3cccc(Nc4nc(-c5ccccc5)cs4)c3)n2)cc1` belongs 85.5% (inactive); to `O=C(N/N=C/c1ccc(-c2ccc(O)cc2)s1)c1[nH]c2ccc(Br)cc2c1-c1ccccc1`, -8.65% (active).
Same read-out and setting: to `COCOc1cc2c(=O)c(C)c(C(=O)N[C@@H](Cc3ccccc3)C(O)C(=O)NCc3ccccc3)oc2cc1OC` (stereo partly specified) belongs -6.29% (active).
For the compound `COc1cc2oc(-c3cccc(C(=O)Nc4ccc(Cl)cc4)c3)cc(=O)c2c(OCCNC(=O)[C@@H](N)CCC(=O)O)c1OC`, the growth is 157% (inactive).
The same measure, in the same setting: to `Cn1cc(-c2nc(N)nnc2-c2c[nH]c3ccc(Br)cc23)c2cccnc21` belongs 131% (inactive).
Still for that read-out and setting: to `O=C1c2c(c3c4cc(F)ccc4oc3c3[nH]c4ccc(Br)cc4c23)C(=O)N1O` belongs 119% (inactive); to `CCCCNC(=S)Nc1ccc(OCc2nc3ccccc3[nH]2)cc1`, 96.5% (inactive); to `COc1cc(-c2ccc(/C=N/NC(=O)c3[nH]c4ccc(Br)cc4c3-c3ccccc3)s2)cc(OC)c1OC`, 130% (inactive).
Still for that read-out and setting: to `C=C1CC[C@@H]2[C@]3(C)COC(c4cn[nH]c4-c4ccc(C)cc4)O[C@@H]3CC[C@@]2(C)[C@@H]1C/C=C1/C(=O)OCC1O` (stereo partly specified) belongs 133% (inactive).
For `COc1cc2c(c(OC)c1OC)C(=O)CC(c1cccc(NC(=O)c3cc(N)ccc3Cl)c1)O2` (stereo unspecified), the growth was 105% (inactive).
Turning to `COc1cc2c(c(OC)c1OC)C(=O)CC(c1cccc(NC(=O)c3cccc(NC(=O)[C@H](C)NC(=O)OC(C)(C)C)c3)c1)O2` (stereo partly specified), the growth was 104% (inactive).
Still for that read-out and setting: to `C=C1CCC2C3(C)COC(c4cc(F)cc(F)c4)OC3CCC2(C)C1CC(O)C1=CCOC1=O` (stereo unspecified) belongs 120% (inactive); to `O=C(/C=C/c1ccc(O)c(O)c1)NC1CCOC1O` (stereo unspecified), 109% (inactive).
On the same count and under the same terms, the same measure for `C/C(=N\N=C1/C(=O)Nc2ccc(Cl)cc21)c1ccc2c(c1)Nc1ccccc1S2`: 23.7% (inactive); for `CC(C)CCNC(=O)N/C(N)=N/c1nc2ccccc2s1`: 116% (inactive).
The same measure, in the same setting: to `OCNc1ccc(-n2cnc3cc(-c4ccc(O)cc4)ccc32)cc1C(F)(F)F` belongs 74.9% (inactive); to `C=C1CCC2C3(C)COC(c4ccc(F)cc4)OC3CCC2(C)C1C/C=C1/C(=O)OCC1O` (stereo unspecified), 89.6% (inactive); to `O=c1[nH]n(C(=S)N/N=C/c2ccccc2Cl)c(=O)c2ccccc12`, 38.7% (inactive).
For the compound `N#Cc1c(-c2cccc(Cl)c2Cl)cc(-c2ccc3ccccc3c2)[nH]c1=O`, the growth is 87.5% (inactive).
The same measure, in the same setting: to `Clc1cccc(Cl)c1/C=C/c1cc(/C=C/c2ccc(Br)cc2)c2ccccc2n1` belongs 142% (inactive); to `CC(C)c1ccc2c(N)c(C(=O)Nc3ccc(C(F)(F)F)cn3)sc2n1`, 115% (inactive); to `CCN(CC)C(=O)N/C(N)=N/c1nc2ccccc2s1`, 55.6% (inactive).
Still for that read-out and setting: to `O=C(COc1ccc(NC(=O)Nc2ccc(Cl)c(Cl)c2)cc1)N=Nc1c(O)[nH]c2ccc([N+](=O)[O-])cc12` belongs 98.2% (inactive); to `Cc1cc2c(cc1Cl)C(=O)/C(=C/c1ccc(F)cc1)O2`, 149% (inactive).
The same measure, in the same setting: the same measure for `CCCCOc1ccc(NC(=O)c2sc3nc(C)ccc3c2N)cc1`: 37.1% (inactive).
For `O=C1Nc2cc(Cl)ccc2/C1=C/c1cccc(OCc2ccccn2)c1`, the growth is 123% (inactive).
`NS(=O)(=O)c1ccc(N=Nc2c(O)n(CC(=O)Nc3ccccc3Cl)c3ccccc23)cc1`: the growth was 80.2% (inactive).
As to `O=C(Nc1cccc(-n2cnc3cc(-c4ccc(O)cc4)ccc32)c1)C1CC1`, the growth was 78.2% (inactive).
Same read-out and setting: to `C=C1CC[C@@H]2[C@]3(C)COC(c4cn[nH]c4-c4ccc(OC)cc4)O[C@@H]3CC[C@@]2(C)[C@@H]1C/C=C1/C(=O)OCC1O` (stereo partly specified) belongs 50.2% (inactive); to `CC(=O)Nc1ccc(-c2cn(-c3cccc(C(=O)Nc4ccc(N5CCN(C)CC5)cc4)c3)nn2)cn1`, 160% (inactive).

A further test deals with CCRF-CEM leukemia. Described as above. The note with it: 10 µM unless noted.
With `N#Cc1c(-c2ccccc2Cl)cc(-c2c[nH]c3ccccc23)[nH]c1=O`, the growth was 32.2% (inactive).
Take `CN1CCN(/C(=N\c2sc(-c3ccccc3)nc2-c2ccccc2)c2ccccc2)CC1`: the growth is 57.3% (inactive).
Same read-out and setting: the same measure for `COc1ccc(-c2cc(C(=O)NCc3ccccc3)nn2-c2ccc(S(C)(=O)=O)cc2)cc1OC`: 101% (inactive); for `O=C(COc1ccc(NC(=O)Nc2ccc(Cl)c(Cl)c2)cc1)N=Nc1c(O)[nH]c2ccc(Cl)cc12`: 8.9% (active).
On the same count and under the same terms, to `C=C1CC[C@@H]2[C@]3(C)COC(c4cn(-c5ccccc5)nc4-c4ccccc4)O[C@@H]3CC[C@@]2(C)[C@@H]1C/C=C1/C(=O)OC[C@H]1O` (stereo partly specified) belongs 31.5% (inactive); to `CC(=O)Nc1cccc(-c2nc3cc(-c4ccc(O)cc4)ccc3n2C)c1`, 28.3% (inactive); to `O=C(/C=C/c1ccc(-c2ccccc2)cc1)c1nc2ccccc2n1Cc1ccc(F)cc1`, 11.9% (inactive).
The same measure, in the same setting: the same measure for `Cc1cc2nc3c4ccccc4n(CCNCCN(C)C)c3nc2cc1C`: 21.7% (inactive); for `c1ccc(-c2csc(Nc3cccc(Nc4nc(-c5ccccc5)cs4)c3)n2)cc1`: 38.6% (inactive); for `O=C(N/N=C/c1ccc(-c2ccc(O)cc2)s1)c1[nH]c2ccc(Br)cc2c1-c1ccccc1`: -8.51% (active).
Regarding `COCOc1cc2c(=O)c(C)c(C(=O)N[C@@H](Cc3ccccc3)C(O)C(=O)NCc3ccccc3)oc2cc1OC` (stereo partly specified), the growth is 96.1% (inactive).
On the same count and under the same terms, the same measure for `COc1cc2oc(-c3cccc(C(=O)Nc4ccc(Cl)cc4)c3)cc(=O)c2c(OCCNC(=O)[C@@H](N)CCC(=O)O)c1OC`: 75.6% (inactive); for `Cn1cc(-c2nc(N)nnc2-c2c[nH]c3ccc(Br)cc23)c2cccnc21`: 36.1% (inactive).
Take `O=C1c2c(c3c4cc(F)ccc4oc3c3[nH]c4ccc(Br)cc4c23)C(=O)N1O`: the growth is 9.46% (active).
Still for that read-out and setting: to `CCCCNC(=S)Nc1ccc(OCc2nc3ccccc3[nH]2)cc1` belongs 34.2% (inactive); to `COc1cc(-c2ccc(/C=N/NC(=O)c3[nH]c4ccc(Br)cc4c3-c3ccccc3)s2)cc(OC)c1OC`, 73.2% (inactive).
On the same count and under the same terms, the same measure for `C=C1CC[C@@H]2[C@]3(C)COC(c4cn[nH]c4-c4ccc(C)cc4)O[C@@H]3CC[C@@]2(C)[C@@H]1C/C=C1/C(=O)OCC1O` (stereo partly specified): -17.8% (active); for `COc1cc2c(c(OC)c1OC)C(=O)CC(c1cccc(NC(=O)c3cc(N)ccc3Cl)c1)O2` (stereo unspecified): 22.5% (inactive).
On the same count and under the same terms, the same measure for `COc1cc2c(c(OC)c1OC)C(=O)CC(c1cccc(NC(=O)c3cccc(NC(=O)[C@H](C)NC(=O)OC(C)(C)C)c3)c1)O2` (stereo partly specified): 31.2% (inactive); for `C=C1CCC2C3(C)COC(c4cc(F)cc(F)c4)OC3CCC2(C)C1CC(O)C1=CCOC1=O` (stereo unspecified): 16.8% (inactive); for `O=C(/C=C/c1ccc(O)c(O)c1)NC1CCOC1O` (stereo unspecified): 96.4% (inactive).
In the case of `C/C(=N\N=C1/C(=O)Nc2ccc(Cl)cc21)c1ccc2c(c1)Nc1ccccc1S2`, the growth was 9.58% (active).
Same read-out and setting: to `CC(C)CCNC(=O)N/C(N)=N/c1nc2ccccc2s1` belongs 59.1% (inactive); to `OCNc1ccc(-n2cnc3cc(-c4ccc(O)cc4)ccc32)cc1C(F)(F)F`, 31.9% (inactive).
The same measure, in the same setting: to `C=C1CCC2C3(C)COC(c4ccc(F)cc4)OC3CCC2(C)C1C/C=C1/C(=O)OCC1O` (stereo unspecified) belongs 11.4% (inactive); to `O=c1[nH]n(C(=S)N/N=C/c2ccccc2Cl)c(=O)c2ccccc12`, -11.2% (active).
Regarding `N#Cc1c(-c2cccc(Cl)c2Cl)cc(-c2ccc3ccccc3c2)[nH]c1=O`, the growth was 38.3% (inactive).
With `Clc1cccc(Cl)c1/C=C/c1cc(/C=C/c2ccc(Br)cc2)c2ccccc2n1`, the growth is 85% (inactive).
On the same count and under the same terms, to `CC(C)c1ccc2c(N)c(C(=O)Nc3ccc(C(F)(F)F)cn3)sc2n1` belongs 34.1% (inactive).
For the compound `CCN(CC)C(=O)N/C(N)=N/c1nc2ccccc2s1`, the growth was 41.9% (inactive).
Same read-out and setting: the same measure for `O=C(COc1ccc(NC(=O)Nc2ccc(Cl)c(Cl)c2)cc1)N=Nc1c(O)[nH]c2ccc([N+](=O)[O-])cc12`: 30.4% (inactive); for `Cc1cc2c(cc1Cl)C(=O)/C(=C/c1ccc(F)cc1)O2`: 94.5% (inactive).
On the same count and under the same terms, to `CCCCOc1ccc(NC(=O)c2sc3nc(C)ccc3c2N)cc1` belongs 42% (inactive); to `O=C1Nc2cc(Cl)ccc2/C1=C/c1cccc(OCc2ccccn2)c1`, 2.33% (active).
The same measure, in the same setting: to `NS(=O)(=O)c1ccc(N=Nc2c(O)n(CC(=O)Nc3ccccc3Cl)c3ccccc23)cc1` belongs 50.5% (inactive); to `O=C(Nc1cccc(-n2cnc3cc(-c4ccc(O)cc4)ccc32)c1)C1CC1`, 25.6% (inactive); to `C=C1CC[C@@H]2[C@]3(C)COC(c4cn[nH]c4-c4ccc(OC)cc4)O[C@@H]3CC[C@@]2(C)[C@@H]1C/C=C1/C(=O)OCC1O` (stereo partly specified), 0.599% (active).
`CC(=O)Nc1ccc(-c2cn(-c3cccc(C(=O)Nc4ccc(N5CCN(C)CC5)cc4)c3)nn2)cn1`: the growth is 40% (inactive).
